# Screens as filed in PubChem.
# Compounds with a hit are over-represented: about 3.9% of the library has one in this group of screens.
# HSF1 inh = HSF1 inhibition; activity change, negative = inhibition, % at 7.5 µM (by protocol); AID 2098; NIH3T3-HGL HSE-luciferase, MG132-induced, luminescence 8 h; stronger effect = lower value; actives 0.77% (n = 300,000);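 active means more than half of replicate wells show activity change below -50%, luminescence cut by over half; inconclusive means some wells, but at most half, below -50%; inactive means no replicate well below -50%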;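 further: luciferase reports HSF-1 transcriptional activity via heat shock element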
# MITF TRPM1 HTS = MITF TRPM1 promoter activation in melanoma cells; activation, % at 12.5 µM; SK-MEL-5 TRPM1-promoter luciferase, 24 h; % of positive control, neutral wells = 0; actives 0.75% (n = 300,000);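 active means mean activation of at least 80% with every replicate also reaching 80%; inconclusive means mean reaches 80% but some replicate falls short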
# esBAF inh = SWI/SNF esBAF complex inhibition; actives 2% (n = 350,000); AID 602393; mouse ES cells, Bmi1-luciferase knock-in reporter, 24 h; 100% = twice the neutral-well signal; reporter increase, % at 12.5 µM; in the data active means activation above about 40%; inconclusive means no clear call, values can overlap the other calls;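 further: a rise in the Bmi1 reporter signal indicates esBAF inhibition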
# HSF1 activator = increases HSF-1 driven luciferase reporter signal; NIH3T3-HGL HSF-1 luciferase reporter, MG132, 8 h; 100% = twice DMSO control signal; actives 1.7% (n = 300,000); activation, % at 9 µM; AID 504408;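 active means mean replicate activation of at least 50% with a set share of replicates each reaching 50%; inconclusive means only one of those two conditions met; inactive means mean below 50% and too few replicates reaching it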
# Wnt act = activates Wnt/beta-catenin signaling in a reporter cell assay. activator, plate reader. activation, % at 9.35 µM. actives 1.2% (n = 300,000); in the data active means activation above about 30%, passing the limit was not always enough; inconclusive means no clear call, values can overlap the other calls
# Numbers stand for hits; - = inactive; ? = inconclusive; . = not tested or not shown.
SMILES,HSF1 inh,MITF TRPM1 HTS,esBAF inh,HSF1 activator,Wnt act
CCCC#Cc1ccc2c(c1)O[C@@H](CN(C)C(=O)COC)[C@H](C)CN([C@H](C)CO)S2(=O)=O,.,.,-,.,.
COc1ccc(CN(C)C[C@H]2Oc3c(NS(=O)(=O)c4ccccc4)cccc3C(=O)N([C@H](C)CO)C[C@H]2C)cc1,.,.,-,.,.
O=C(CCl)N(c1ccc(Cl)cc1)c1c[nH]c2ccccc12,-92.8,.,-,-,.
Cc1noc(C)c1NC(=O)Nc1ccc2c(c1)CC(=O)N([C@@H](C)CO)C[C@@H](C)[C@@H](CN(C)S(C)(=O)=O)O2,.,.,-,.,.
C[C@H]1CN([C@@H](C)CO)C(=O)Cc2cc(NC(=O)C3CC3)ccc2O[C@@H]1CN(C)Cc1ccc(Oc2ccccc2)cc1,.,.,-,.,.
C[C@@H]1CCCCO[C@H](CN(C)Cc2ccncc2)[C@@H](C)CN([C@@H](C)CO)C(=O)c2cc(NS(C)(=O)=O)ccc2O1,.,.,-,.,.
C[C@@H]1CN([C@H](C)CO)S(=O)(=O)c2ccc(C#Cc3ccc(F)cc3)cc2O[C@H]1CN(C)C(=O)CN(C)C,.,.,-,.,.
COc1ccc(-c2ccc3c(n2)CCCN3Cc2ccccc2C(F)(F)F)cc1,.,.,.,.,38.0
CCc1ccc(C(=O)Nc2cc(C)ccc2F)s1,-,-,66,-,-
C[C@@H]1CN([C@@H](C)CO)C(=O)c2cc(NC(=O)Cc3ccccc3)ccc2O[C@@H](C)CCCCO[C@H]1CN(C)C(=O)CCC(F)(F)F,.,.,-,.,.
Cc1ccccc1-n1c(C)nc2ccccc21,-53,-,-,-,-
CCOc1ccc(N=C(C)C2=C(O)c3ccccc3C2=O)cc1,-,.,.,63,39
Cc1c(C(=O)N(CCO)Cc2ccccc2)oc2c(F)cccc12,-,.,59,-,-
CN(C)CC(=O)Nc1ccc2c(c1)[C@@H]1C[C@@H](CC(=O)NC3CCCC3)O[C@H](CO)[C@@H]1O2,.,.,-,.,.
CC(=O)[C@]1(O)Cc2c(O)c3c(c(O)c2[C@@H](O[C@H]2C[C@H](N)[C@H](O)[C@H](C)O2)C1)C(=O)c1ccccc1C3=O,-79,.,.,-,.
O=C(C[C@H]1C=C[C@H](NC(=O)c2cccnc2)[C@@H](CO)O1)NCc1ccc(Cl)c(Cl)c1,.,.,-,.,.
COc1cc2c(cc1NC(=O)C(C)Sc1ccc(NC(C)=O)cc1)oc1ccccc12 (stereo unspecified),-60,-,.,-,.
C[C@@H]1CN([C@H](C)CO)C(=O)c2cc(/C=C/c3ccccc3)cnc2O[C@H]1CN(C)Cc1ccc2c(c1)OCO2,.,.,-,.,.
O=C(/C=C/Sc1ccccc1)c1ccccc1,-,-,-,117,-
COc1cccc(N2C(=O)N(c3ccccc3)C3CS(=O)(=O)CC32)c1 (stereo unspecified),-84,-,-,-,-
C/C=C1\COC(C(=O)NCCN2CCCC2)(C(F)(F)F)C=C1C=C1CCCCC1 (stereo unspecified),-,-,-,-,-
COCCNC(=S)NN=C1CCCCCC1,-,-,.,-,-
CC1CCN(c2ccc(C=O)o2)CC1,-,-,.,58,-
O=C(Nc1cc(Br)ccc1O)c1cc(-c2cccs2)on1,-,-,-,-,-
CCOC(=O)C1CCCN(C(=O)/C=C/c2ccccc2)CC1 (stereo unspecified),.,.,-,.,.
SMILES,HSF1 inh,MITF TRPM1 HTS,esBAF inh,HSF1 activator,Wnt act
Cc1cc(/C=C2\SC(=S)N(C)C2=O)c(C)n1-c1ccc(O)cc1,-52,-,.,-,-
CC(C)N(Cc1ccccc1)C(=O)COC(=O)/C=C/c1cnc2ccccc2n1,-,-,.,63,-
O=C(Nc1cccc(/C=C/c2nc3ccccc3c(=O)[nH]2)c1)c1ccccc1Cl,-,-,80,-,-
Cc1sc(NC(=S)NC(=O)C(C)(C)C)c(C(N)=O)c1C,-,-,47,-,.
CNC[C@@H]1OCCCC[C@@H](C)Oc2ccc(N(C)C)cc2C(=O)N([C@H](C)CO)C[C@H]1C,.,.,-,.,.
O=C(C[C@@H]1C=C[C@H](NS(=O)(=O)c2cccc(F)c2)[C@H](CO)O1)NCc1ccc2c(c1)OCO2,.,.,-,.,.
C=CCc1cccc(/C=N/n2cnnc2)c1O,-,.,-,-,.
N=c1c(S(=O)(=O)c2ccc(Cl)cc2)cc2c(=O)n3ccccc3nc2n1Cc1ccco1,-,-,-,137,-
Nc1ccccc1-c1nnc(-c2ccc(-c3ccccc3)cc2)o1,-,91,-,-,.
COC(=O)c1cccc(C(=O)N2CCCC(C(=O)c3cccc(OC(C)C)c3)C2)c1 (stereo unspecified),-,-,-,-,-
O=C(C[C@@H]1CC[C@@H]2[C@H](COC[C@H](O)CN2C(=O)Nc2ccc(C(F)(F)F)cc2)O1)NCC1CCCCC1,.,.,-,.,.
COc1ccc(-c2csc(NC(=O)c3c(C)noc3C)n2)cc1,.,-,47.6,.,-
NS(=O)(=O)c1ccc(CCNc2ccn3nc(-c4ccccc4)cc3n2)cc1,.,.,-,.,-
Cc1ccnc(SCC(=O)c2ccc(Br)cc2)c1C#N,-,-,.,90,42
CCCC(=O)Nc1ccc2c(c1)C(=O)N(C)[C@@H]1CC[C@@H](CC(=O)NCc3ccccc3)O[C@@H]1CO2,.,.,-,.,.
Cc1ccsc1C(=O)OCC(=O)N1CCc2ccccc2C1,-,92.2,57.3,-,-
COc1ccc(CN(C)C[C@@H]2Oc3ccc(NC(=O)CCN4CCOCC4)cc3C(=O)N([C@@H](C)CO)C[C@@H]2C)cc1,.,.,-,.,.
COc1ccc(C(=O)/C=C(\C)Nc2ccc3c(c2)OCO3)cc1,-,.,62,-,?
COCCCNC(=S)N/N=C/c1ccc(N(C)C)cc1,-,-,.,-,-
C=C(CCC(=O)c1ccccc1)C(=O)c1ccccc1,-,-,.,102.6,59.8
CN1C(=O)c2cc(NC(=O)c3cccc(C(F)(F)F)c3)ccc2OC[C@H]2O[C@H](CC(=O)O)CC[C@@H]21,.,.,-,.,.
CCc1ccc(NC(=O)c2cc(C(C)C)on2)cc1,-,-,-,-,.
COc1ccc(NC(=O)CN(C)C(=O)CNC(=O)c2sc3ccccc3c2Cl)cc1,.,93,51,.,-
Cc1c(/C=N/Nc2nc3ccccc3[nH]2)c2ccccc2n1C,-,.,-,331.9,-
COc1ccc2[nH]c(=O)c(-c3nnn(-c4ccccc4)n3)cc2c1,-,-,58,-,-
SMILES,HSF1 inh,MITF TRPM1 HTS,esBAF inh,HSF1 activator,Wnt act
COCCNC(=O)C[C@@H]1CC[C@H]2[C@@H](COC[C@H](O)CN2C(=O)Nc2ccccc2OC)O1,.,.,-,.,.
COc1ccccc1C(=O)Nc1sc2c(c1C(N)=O)CCCC2,-,-,-,-,-
CCN1CCN(C(=O)c2ccc3c(Cl)c4c(nc3c2)CCCC4)CC1,-,-,-,114.3,-
CCOC(=O)c1cnn(-c2ccccn2)c1N,-,102.3,-,-,.
C[C@H]1CCCCO[C@@H](CN(C)C(=O)Nc2ccccc2)[C@@H](C)CN([C@@H](C)CO)C(=O)c2cc(NC(=O)Nc3ccc4c(c3)OCO4)ccc2O1,.,.,44,.,.
C[C@H]1CN([C@@H](C)CO)C(=O)Cc2cc(NC(=O)NC3CCCCC3)ccc2O[C@@H]1CN(C)C,.,.,-,.,.
C[C@@H]1CN([C@@H](C)CO)C(=O)Cc2cc(NS(C)(=O)=O)ccc2O[C@@H]1CN(C)S(=O)(=O)c1ccc(Cl)cc1,.,.,-,.,.
Cc1nnc(NC(=O)c2cccc(F)c2)s1,-,-,-,-,.
CCCCC(=O)OCC(=O)c1[nH]c(C)c(C(=O)OCC)c1C,-,-,-,76,-
COc1ccc(-c2nc3nc(C)cc(C)n3n2)cc1,-,-,-,-,33
CCNC(=O)Nc1ccc2c(c1)C(=O)N(C)[C@H]1CC[C@@H](CC(=O)NC3CCCCC3)O[C@@H]1CO2,.,.,-,.,.
Cc1ccc(S(=O)(=O)Nc2ccc3c(c2)C(=O)N([C@@H](C)CO)C[C@@H](C)[C@@H](CN(C)S(=O)(=O)c2ccc(F)cc2)O3)cc1,.,.,-,.,.
C=CCn1c(C)nnc1SCC(=O)Nc1nc(C)c(C(=O)N(C)C)s1,-76,-,-,-,-
